From PubChem BioAssay (EPA / NIEHS) come the findings set out here.

Inconclusive results are not listed. Active and inactive are the calls of the source. Rule for the calls: active = hit-call score of the fitted dose curve at least 0.9, where 1 is the maximum; inconclusive = response in the unintended direction; inactive = score below 0.9.

Experiment [1] deals with human Beta-secretase (BACE), BACE1 (gene 23621) (UniProt P56817). The experiment can be described thus: NVS_ENZ_hBACE: NovaScreen (NVS) Enzymatic Assay for human Beta-secretase (BACE) (AID 2283140).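 Note: hits are inhibitors that reduce fluorescent substrate signal versus DMSO.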 In a few lines: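 Enzyme activity of SF9-produced BACE1 is measured cell-free by fluorescence, 1 hour post dosing, normalised to DMSO. Screening used 25 uM in duplicate, with concentration-response follow-up for actives.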
Sequence of human Beta-secretase (BACE), BACE1 (gene 23621) (P56817 whole entry, looked up): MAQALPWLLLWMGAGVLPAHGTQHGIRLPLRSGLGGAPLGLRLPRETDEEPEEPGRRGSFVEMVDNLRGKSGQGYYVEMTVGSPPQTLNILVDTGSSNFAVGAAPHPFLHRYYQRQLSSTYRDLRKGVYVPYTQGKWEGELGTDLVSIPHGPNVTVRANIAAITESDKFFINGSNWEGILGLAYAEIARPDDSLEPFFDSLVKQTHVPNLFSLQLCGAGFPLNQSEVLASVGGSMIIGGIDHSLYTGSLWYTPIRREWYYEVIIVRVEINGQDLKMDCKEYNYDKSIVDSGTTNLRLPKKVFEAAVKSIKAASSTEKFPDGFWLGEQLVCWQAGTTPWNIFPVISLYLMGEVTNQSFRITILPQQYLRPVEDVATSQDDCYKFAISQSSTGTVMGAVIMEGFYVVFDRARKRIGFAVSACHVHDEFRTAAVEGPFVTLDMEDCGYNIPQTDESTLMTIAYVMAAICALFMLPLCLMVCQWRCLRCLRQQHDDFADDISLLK

In experiment [2] the target is human Dual Specificity Protein Phosphatase 3 (DUSP3), DUSP3 (gene 1845) (UniProt P51452). The experiment can be described thus: NVS_ENZ_hDUSP3: NovaScreen (NVS) Enzymatic Assay for human Dual Specificity Protein Phosphatase 3 (DUSP3) (AID 2283152).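 Note: phosphatase activity of recombinant human DUSP3 on a fluorogenic substrate without cells.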 In a few lines:
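Cell-free fluorescence-intensity enzyme activity assay with recombinant protein and substrate; loss of signal fitted relative to DMSO baseline. Primary screen in duplicate at 25 uM, actives then run in concentration series; measured 0 h after dosing.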

The target of experiment [3] is human Elastase, ELANE (gene 1991) (UniProt P08246). The experiment can be described thus: NVS_ENZ_hElastase: NovaScreen (NVS) Enzymatic Assay for human Elastase (AID 2283153). In a few lines:
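Concentration-response to 50 uM max, run singly for chemicals passing a threshold (e.g., 30% inhibition) in a duplicate 25 uM single-point screen. Neutrophil-derived human elastase, absorbance read-out of enzyme activity at 1.5 h; DMSO baseline.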

Experiment [4] addresses Glycogen synthase kinase-3 beta (Homo sapiens) (UniProt P49841). The experiment in a line: NVS_ENZ_hGSK3b: NovaScreen (NVS) Enzymatic Assay for human Glycogen Synthase Kinase-3 beta (GSK3b) (AID 2283165). In a few lines:
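Recombinant enzyme with specific fluorescent substrate, 1 h, product separated by electrophoretic mobility shift. Primary duplicate screen at 25 uM; actives (e.g. 30% inhibition) followed in singleton concentration-response to 50 uM. Signal loss fitted versus DMSO.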

The target in experiment [5] is human Esterase Plasma (ES), BCHE (gene 590) (UniProt P06276). The experiment can be described thus: NVS_ENZ_hES: NovaScreen (NVS) Enzymatic Assay for human Esterase Plasma (ES) (AID 2283157). In a few lines:
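Screening ran at 25 uM in duplicate, followed by singleton concentration series reaching 50 uM for actives. Human plasma protein, colorimetric detection, 0.25 h exposure, DMSO negative control.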

Experiment [6] addresses human Casein Kinase 1-delta (CK1D), CSNK1D (gene 1453) (UniProt P48730). The experiment in a line: NVS_ENZ_hCK1D: NovaScreen (NVS) Enzymatic Assay for human Casein Kinase 1-delta (CK1D) (AID 2283148). In a few lines:
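Recombinant human CK1-delta, cell-free; fluorescent substrate with electrophoretic mobility-shift separation of product, read 1 h after dosing. Single 25 uM duplicate screen, then concentration-response up to 50 uM; loss of signal vs DMSO.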

Experiment [7] concerns the target human Colony Stimulating Factor 1 Receptor (CSF1R), CSF1R (gene 1436) (UniProt P07333). The experiment can be described thus: NVS_ENZ_hCSF1R: NovaScreen (NVS) Enzymatic Assay for human Colony Stimulating Factor 1 Receptor (CSF1R) (AID 2283150). In a few lines:
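Compounds screened in duplicate at 25 uM, then concentration-response (top 50 uM) for those passing threshold such as 30% inhibition; recombinant CSF1R activity measured 1 h post-dosing via fluorescent substrate/product mobility-shift separation, loss of signal versus DMSO.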

Experiment [8] addresses Histone deacetylase 3 (Homo sapiens) (UniProt O15379). The experiment in a line: NVS_ENZ_hHDAC3: NovaScreen (NVS) Enzymatic Assay for human Histone Deacetylase 3 (HDAC3) (AID 2283163). In a few lines:
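Cell-free enzyme format: loss of fluorescent product after mobility-shift separation, 1 h incubation, recombinant human HDAC3. Single 25 uM duplicate screen first, then concentration series to a 50 uM top for hits; DMSO as baseline.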

Experiment [9] addresses human Aurora Kinase A - serine/threonine-protein Kinase 6 (AurA), AURKA (gene 6790) (UniProt O14965). The experiment can be described thus: NVS_ENZ_hAurA: NovaScreen (NVS) Enzymatic Assay for human Aurora Kinase A - serine/threonine-protein Kinase 6 (AurA) (AID 2283142). In a few lines: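 Recombinant human AurA activity read by fluorescence after mobility-shift separation of product from substrate; 1 hour incubation. Chemicals first run in duplicate at 25 uM, then concentration series to 50 uM if over threshold; fitted relative to DMSO.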

Experiment [10] deals with Protein deacetylase HDAC6 (Homo sapiens) (UniProt Q9UBN7). The experiment in a line: NVS_ENZ_hHDAC6: NovaScreen (NVS) Enzymatic Assay for human Histone Deacetylase 6 (HDAC6) (AID 2283164). In a few lines: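 Concentration-response runs up to 50 uM followed a duplicate 25 uM single-point screen. Deacetylase activity of recombinant human HDAC6 read by fluorescence after 1 h, with mobility-shift separation of substrate and product; DMSO as baseline.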

Experiment [11] addresses human Caspase 8 (CASP8), CASP8 (gene 841) (UniProt Q14790). The experiment in a line: NVS_ENZ_hCASP8: NovaScreen (NVS) Enzymatic Assay for human Caspase 8 (CASP8) (AID 2283146). In a few lines:
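The primary screen tested compounds in duplicate at a single 25 uM concentration, with actives followed up in concentration series. Activity of recombinant (E. coli) protease was measured by fluorescence 1 h post-dose, as signal loss against DMSO.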

The target of experiment [12] is human Ephrin type-A Receptor 1 (EphA1), EPHA1 (gene 2041) (UniProt P21709). The experiment can be described thus: NVS_ENZ_hEphA1: NovaScreen (NVS) Enzymatic Assay for human Ephrin type-A Receptor 1 (EphA1) (AID 2283158).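 Note: activity is signal loss versus DMSO meaning EphA1 kinase inhibition.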 In a few lines:
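Biochemical kinase assay run cell-free; 1 h incubation; readout is fluorescence with mobility-shift separation of product. Concentration-response up to 50 uM for actives from a 25 uM screen.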

Sequence of human Esterase Plasma (ES), BCHE (gene 590) (P06276 whole entry, looked up): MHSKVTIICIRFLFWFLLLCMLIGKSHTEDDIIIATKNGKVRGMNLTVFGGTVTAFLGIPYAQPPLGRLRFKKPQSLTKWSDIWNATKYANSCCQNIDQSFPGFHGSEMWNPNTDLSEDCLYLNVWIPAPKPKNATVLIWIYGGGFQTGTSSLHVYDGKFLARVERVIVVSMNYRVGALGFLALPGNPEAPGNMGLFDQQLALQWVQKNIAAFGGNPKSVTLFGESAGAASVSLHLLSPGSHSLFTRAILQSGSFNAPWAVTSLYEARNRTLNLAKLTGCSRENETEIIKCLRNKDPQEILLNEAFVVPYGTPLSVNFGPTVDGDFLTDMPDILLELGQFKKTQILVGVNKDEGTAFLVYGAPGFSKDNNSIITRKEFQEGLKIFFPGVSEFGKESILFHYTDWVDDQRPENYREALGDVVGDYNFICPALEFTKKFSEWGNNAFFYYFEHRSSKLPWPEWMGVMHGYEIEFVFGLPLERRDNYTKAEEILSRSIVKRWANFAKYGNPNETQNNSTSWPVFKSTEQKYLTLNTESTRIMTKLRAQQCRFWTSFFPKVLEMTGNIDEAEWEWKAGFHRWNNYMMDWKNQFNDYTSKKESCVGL
Sequence of human Dual Specificity Protein Phosphatase 3 (DUSP3), DUSP3 (gene 1845) (P51452 whole entry, looked up): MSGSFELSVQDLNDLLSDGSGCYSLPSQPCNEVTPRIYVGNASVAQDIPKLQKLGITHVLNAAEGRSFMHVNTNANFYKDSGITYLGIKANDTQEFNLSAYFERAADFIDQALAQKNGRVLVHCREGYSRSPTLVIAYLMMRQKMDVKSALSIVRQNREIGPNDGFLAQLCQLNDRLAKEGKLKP
Sequence of Glycogen synthase kinase-3 beta (Homo sapiens) (P49841 whole entry, looked up): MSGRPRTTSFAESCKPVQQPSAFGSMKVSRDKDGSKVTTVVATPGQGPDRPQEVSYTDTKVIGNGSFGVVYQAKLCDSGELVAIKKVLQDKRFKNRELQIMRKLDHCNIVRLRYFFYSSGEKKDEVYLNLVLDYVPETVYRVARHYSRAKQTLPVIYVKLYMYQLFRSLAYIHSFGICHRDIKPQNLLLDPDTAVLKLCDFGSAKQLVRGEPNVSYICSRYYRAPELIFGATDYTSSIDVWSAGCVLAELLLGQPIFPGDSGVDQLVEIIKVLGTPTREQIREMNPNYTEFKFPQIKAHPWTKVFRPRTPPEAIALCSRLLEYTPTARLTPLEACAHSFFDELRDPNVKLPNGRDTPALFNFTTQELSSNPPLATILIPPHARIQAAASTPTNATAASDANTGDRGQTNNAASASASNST
Sequence of human Elastase, ELANE (gene 1991) (P08246 whole entry, looked up): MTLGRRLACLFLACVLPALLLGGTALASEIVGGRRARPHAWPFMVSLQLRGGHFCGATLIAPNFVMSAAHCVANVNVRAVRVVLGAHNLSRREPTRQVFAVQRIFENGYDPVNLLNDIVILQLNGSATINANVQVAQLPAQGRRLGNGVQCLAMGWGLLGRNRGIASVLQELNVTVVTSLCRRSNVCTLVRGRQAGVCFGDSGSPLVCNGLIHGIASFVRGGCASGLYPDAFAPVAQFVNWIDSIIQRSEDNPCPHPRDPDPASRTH
Sequence of human Casein Kinase 1-delta (CK1D), CSNK1D (gene 1453) (P48730 whole entry, looked up): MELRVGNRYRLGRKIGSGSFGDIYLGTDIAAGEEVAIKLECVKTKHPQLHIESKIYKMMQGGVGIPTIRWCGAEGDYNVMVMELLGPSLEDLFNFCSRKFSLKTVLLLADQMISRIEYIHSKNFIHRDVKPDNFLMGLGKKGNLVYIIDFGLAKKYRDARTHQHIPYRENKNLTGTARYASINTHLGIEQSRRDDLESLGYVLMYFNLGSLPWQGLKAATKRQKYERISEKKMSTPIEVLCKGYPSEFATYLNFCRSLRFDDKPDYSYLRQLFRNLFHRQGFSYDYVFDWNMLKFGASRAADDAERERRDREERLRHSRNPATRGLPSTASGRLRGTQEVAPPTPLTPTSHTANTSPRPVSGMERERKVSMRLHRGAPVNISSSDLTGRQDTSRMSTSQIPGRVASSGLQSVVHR
Sequence of human Caspase 8 (CASP8), CASP8 (gene 841) (Q14790 whole entry, looked up): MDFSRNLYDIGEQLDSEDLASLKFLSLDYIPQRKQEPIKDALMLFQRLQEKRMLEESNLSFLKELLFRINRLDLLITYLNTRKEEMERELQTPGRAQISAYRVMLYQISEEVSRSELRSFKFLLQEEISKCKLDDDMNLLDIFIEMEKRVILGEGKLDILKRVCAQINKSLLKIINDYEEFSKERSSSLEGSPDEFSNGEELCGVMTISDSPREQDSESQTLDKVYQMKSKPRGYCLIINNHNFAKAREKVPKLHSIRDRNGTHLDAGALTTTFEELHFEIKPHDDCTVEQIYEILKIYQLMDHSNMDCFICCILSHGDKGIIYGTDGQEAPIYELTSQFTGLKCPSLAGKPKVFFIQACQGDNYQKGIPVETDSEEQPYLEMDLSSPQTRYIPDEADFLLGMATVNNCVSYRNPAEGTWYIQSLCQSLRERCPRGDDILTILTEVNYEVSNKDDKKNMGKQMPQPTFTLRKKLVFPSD
Sequence of human Ephrin type-A Receptor 1 (EphA1), EPHA1 (gene 2041) (P21709 whole entry, looked up): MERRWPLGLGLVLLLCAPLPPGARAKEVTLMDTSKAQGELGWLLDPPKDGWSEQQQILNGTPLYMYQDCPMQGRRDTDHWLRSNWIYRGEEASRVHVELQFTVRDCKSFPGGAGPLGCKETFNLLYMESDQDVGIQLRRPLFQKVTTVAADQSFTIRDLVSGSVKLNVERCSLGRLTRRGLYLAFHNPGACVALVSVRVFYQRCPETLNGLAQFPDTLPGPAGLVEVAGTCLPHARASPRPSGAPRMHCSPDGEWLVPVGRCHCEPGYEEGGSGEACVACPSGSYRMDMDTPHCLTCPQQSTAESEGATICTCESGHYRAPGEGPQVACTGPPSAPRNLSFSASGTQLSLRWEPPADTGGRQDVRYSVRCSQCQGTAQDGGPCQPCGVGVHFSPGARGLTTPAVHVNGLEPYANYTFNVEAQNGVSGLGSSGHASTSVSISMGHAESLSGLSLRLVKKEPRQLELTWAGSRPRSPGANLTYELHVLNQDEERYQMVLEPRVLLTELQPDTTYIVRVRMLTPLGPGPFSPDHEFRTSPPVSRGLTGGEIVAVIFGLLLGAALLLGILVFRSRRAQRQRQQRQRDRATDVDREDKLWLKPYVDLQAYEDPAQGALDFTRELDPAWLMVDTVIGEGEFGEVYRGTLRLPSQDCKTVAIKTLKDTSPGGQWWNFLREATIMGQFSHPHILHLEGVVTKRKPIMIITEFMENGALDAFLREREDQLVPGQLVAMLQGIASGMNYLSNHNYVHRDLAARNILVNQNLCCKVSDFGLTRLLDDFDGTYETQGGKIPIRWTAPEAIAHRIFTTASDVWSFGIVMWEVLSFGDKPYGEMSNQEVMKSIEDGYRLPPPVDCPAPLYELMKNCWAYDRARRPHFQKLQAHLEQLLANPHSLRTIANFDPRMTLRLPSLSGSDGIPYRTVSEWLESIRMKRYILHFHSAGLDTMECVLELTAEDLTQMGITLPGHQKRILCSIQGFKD
Sequence of human Colony Stimulating Factor 1 Receptor (CSF1R), CSF1R (gene 1436) (P07333 whole entry, looked up): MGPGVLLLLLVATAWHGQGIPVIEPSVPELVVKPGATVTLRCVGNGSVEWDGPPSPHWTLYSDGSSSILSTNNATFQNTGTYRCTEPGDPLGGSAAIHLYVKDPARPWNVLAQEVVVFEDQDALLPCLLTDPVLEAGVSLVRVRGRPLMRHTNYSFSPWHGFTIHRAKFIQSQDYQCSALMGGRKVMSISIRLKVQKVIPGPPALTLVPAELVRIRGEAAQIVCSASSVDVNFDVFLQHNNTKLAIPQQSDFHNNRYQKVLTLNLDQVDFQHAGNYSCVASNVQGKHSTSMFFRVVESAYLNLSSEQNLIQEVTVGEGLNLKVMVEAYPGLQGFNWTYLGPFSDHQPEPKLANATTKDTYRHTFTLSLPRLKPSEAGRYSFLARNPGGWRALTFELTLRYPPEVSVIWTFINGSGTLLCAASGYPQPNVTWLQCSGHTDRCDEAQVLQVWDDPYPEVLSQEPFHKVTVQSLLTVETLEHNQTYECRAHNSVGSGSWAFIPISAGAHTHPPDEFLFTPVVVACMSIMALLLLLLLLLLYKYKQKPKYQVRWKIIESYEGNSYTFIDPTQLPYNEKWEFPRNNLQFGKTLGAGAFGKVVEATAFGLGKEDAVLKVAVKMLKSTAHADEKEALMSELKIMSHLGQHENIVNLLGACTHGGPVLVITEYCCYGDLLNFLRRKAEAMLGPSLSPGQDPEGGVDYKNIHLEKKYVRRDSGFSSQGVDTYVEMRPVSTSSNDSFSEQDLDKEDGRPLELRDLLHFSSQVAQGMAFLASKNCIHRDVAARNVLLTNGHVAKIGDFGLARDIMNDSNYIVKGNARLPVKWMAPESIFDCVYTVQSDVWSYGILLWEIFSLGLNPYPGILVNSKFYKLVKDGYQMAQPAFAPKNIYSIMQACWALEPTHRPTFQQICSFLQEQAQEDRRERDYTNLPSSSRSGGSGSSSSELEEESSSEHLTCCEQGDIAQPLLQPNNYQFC

What is called AC50 is the midpoint of the concentration-response curve, whichever way the signal moves. `COc1cc(-c2ccc(N)c(OC)c2)ccc1N`: the half-maximal activity concentration (AC50) in experiment [1] is 16.4 µM (active); in experiment [2], 7.49 µM (active); in experiment [3], 20.5 µM (active). Moreover, in experiment [4], the result was inactive.

Regarding `CCN1CCC2(CC1)COc1cc3c(cc12)N(C(=O)c1ccc(-c2ccc(-c4nnc(C)o4)cc2C)cc1)CC3`, the AC50 in experiment [1] and in experiment [5] was 28.3 µM (active) each time.

On to `CCOP(=S)(OCC)SCSP(=S)(OCC)OCC`, for which the concentration at half-maximal activity (AC50) in experiment [2] was 6.76 µM (active). In experiment [5], the outcome was inactive.

Consider `C=C(C)C(=O)[O][Sn]([CH2]CCC)([CH2]CCC)[CH2]CCC`, for which the AC50 in [1] was 8.77 µM (active); in experiment [2], 10.9 µM (active). In experiment [3], the outcome was inactive.

For the compound `Nc1ncc([N+](=O)[O-])s1`, the AC50 in [2] is 2.36 µM (active).

For `O=C(Nc1ccc2[nH]ccc2c1)c1cc2cc(F)ccc2n1Cc1cccc(F)c1`, in experiment [1], the compound was called inactive.

For the compound `CCCCCCCCc1ccc(O)cc1`, the call in [6], in experiment [7] and in experiment [4] was inactive.

As for `O=[N+]([O-])c1ccc(O)c([N+](=O)[O-])c1`, the compound was called inactive in [6] and in [8].

With `COP(=S)(OC)Oc1ccc(Sc2ccc(OP(=S)(OC)OC)cc2)cc1`, the AC50 in experiment [1] was 2.51 µM (active).

Regarding `O=C1C2(Cl)C3(Cl)C4(Cl)C(Cl)(Cl)C5(Cl)C3(Cl)C1(Cl)C5(Cl)C24Cl` (stereo unspecified), the outcome in experiment [1], in [9], in experiment [10] and in experiment [4] was inactive.

As to `O=C(O)C(F)(F)C(F)(F)C(F)(F)C(F)(F)C(F)(F)C(F)(F)C(F)(F)C(F)(F)C(F)(F)C(F)(F)F`, the half-maximal activity concentration (AC50) in experiment [1] was 1.51 µM (active); in [2], 2.72 µM (active); in experiment [3] it was 13.5 µM (active). For the same compound, the compound was classed as inactive in experiment [5].

For the compound `O=c1[nH]c(=O)[nH]c(=O)[nH]1`, the compound was classed as inactive in experiment [11].

Take `COc1cc2c(cc1OC)[C@@]13CCN4CC5=CCO[C@H]6CC(=O)N2[C@H]1[C@H]6[C@H]5C[C@H]43`: the AC50 in [1] is 6.44 µM (active). Also, the compound was called inactive in [12].

Consider `Nc1cccc2ccccc12`, for which the AC50 in experiment [2] is 17 µM (active).
